# Assay outcomes as filed in PubChem.
# Efflux pump inh = blocks antifungal efflux pumps in multiplex yeast assay | S. cerevisiae Candida pump triplex, Nile Red efflux | inhibition, % at 10 µM | 0.44% of 330,000 active;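 active = plate passing quality check with inhibition over a set limit, or well fluorescence over plate mean plus 4 SD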;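 note: Nile Red retained in pooled yeast measured as flow cytometry median fluorescence; 0% = buffer negative control and 100% = Enniatin B positive control; higher means more Nile Red kept so more efflux inhibition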
# SUMO Mot1 rescue = inhibitors of SUMOylation pathway: yeast Mot1-301 growth rescue; 1% of 320,000 active; AID 2716; growth rescue, % at 18.8 µM; S. cerevisiae Mot1-301 growth rescue, ATP luminescence, 38.5C; percent above DMSO median, 100 means doubled;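 active = every valid replicate shows activation above 250% relative to neutral control wells; inactive = the rest, any valid replicate at or below 250%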;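 note: OY570 slx delta 5 strain wells were the positive control but not used for scaling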
# AHR activator = activates the human aryl hydrocarbon receptor; P35869; AHR-responsive luciferase reporter cells, luminescence; activation, % at 5 µM; 2.5% of 320,000 active; in the data active = activation above about 47%;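 note: 0% = vehicle wells and 100% = reference agonist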
# ALR H2O2 inh = blocks human ALR sulfhydryl oxidase activity | P55789 | purified ALR, DTT oxidation, H2O2 HRP-luminol luminescence | inhibition, % (test concentration not listed) | 3.8% of 290,000 active | AID 485317;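 active = mean replicate inhibition above about 79%, with every replicate also reaching it, limit read from the data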
# A1 inh = inhibitors of the anti-apoptotic protein A1, read as caspase activation | 0.066% of 330,000 active | MEF A1-2A-BIM cells, Caspase-Glo 3/7 luminescence, 3 h; percent of clofoctol response, vehicle zero | caspase activation, % (test concentration not listed);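 active = over half of replicate activation scores above 10%, or exactly half above 10 with the replicate mean above 10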
# VLA-4 inh = inhibition in a human VLA-4 binding assay | P13612 | inhibition, % (about 7 µM as worked out from the volumes in the protocol) | VLA-4 expressing cells, ligand binding flow cytometry | 0.2% of 330,000 active; in the data active = inhibition above about 50%
# Target sequence (P13612 whole entry, looked up): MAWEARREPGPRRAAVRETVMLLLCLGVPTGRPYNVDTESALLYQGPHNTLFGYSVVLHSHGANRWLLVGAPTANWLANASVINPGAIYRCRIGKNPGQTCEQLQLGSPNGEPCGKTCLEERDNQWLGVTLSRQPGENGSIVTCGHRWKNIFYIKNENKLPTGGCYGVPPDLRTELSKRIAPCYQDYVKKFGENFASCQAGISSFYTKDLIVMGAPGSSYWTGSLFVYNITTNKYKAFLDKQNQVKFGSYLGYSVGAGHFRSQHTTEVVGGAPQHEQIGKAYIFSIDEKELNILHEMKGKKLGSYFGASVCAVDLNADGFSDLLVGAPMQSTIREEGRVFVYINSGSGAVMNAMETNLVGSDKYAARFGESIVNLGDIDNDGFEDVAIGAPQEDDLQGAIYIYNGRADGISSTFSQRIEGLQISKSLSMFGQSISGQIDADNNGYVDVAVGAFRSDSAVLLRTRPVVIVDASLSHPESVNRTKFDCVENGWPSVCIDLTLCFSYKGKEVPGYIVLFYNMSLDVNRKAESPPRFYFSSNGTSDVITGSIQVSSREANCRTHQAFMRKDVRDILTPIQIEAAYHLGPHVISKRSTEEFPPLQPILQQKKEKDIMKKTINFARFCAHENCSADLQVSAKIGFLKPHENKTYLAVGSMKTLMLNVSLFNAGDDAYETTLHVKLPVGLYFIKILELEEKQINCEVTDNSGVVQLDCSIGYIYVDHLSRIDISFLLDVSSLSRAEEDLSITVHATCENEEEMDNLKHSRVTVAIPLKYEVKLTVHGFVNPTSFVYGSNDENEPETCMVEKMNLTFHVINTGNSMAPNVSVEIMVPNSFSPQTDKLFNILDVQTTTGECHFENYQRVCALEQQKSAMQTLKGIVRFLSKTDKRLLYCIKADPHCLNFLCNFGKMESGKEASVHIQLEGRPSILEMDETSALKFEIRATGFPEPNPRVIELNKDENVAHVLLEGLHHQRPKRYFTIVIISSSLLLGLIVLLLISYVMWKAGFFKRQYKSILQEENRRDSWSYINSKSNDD
# VLA-4 mod pick = confirmation of allosteric modulators of human VLA-4 integrin. U937 cells, HUTS-21 LIBS mAb binding, flow cytometry; LDV ligand present at threefold Kd. 2% of 1,300 active. shares compounds with VLA-4 inh. inhibition, % at 6.7 µM. AID 2813; in the data active = inhibition above about 40%;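 note: 0% = ligand without compound and 100% = no ligand background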
# Yeast Mot1 SUMO = inhibits SUMO pathway, affecting Mot1-301 yeast growth | S. cerevisiae Mot1-301 galactose growth, ATP luminescence, 24 h; -100 = growth of slx-deleted rescue strain | growth activity, percent, % at 42 µM | 2,300 tested, under 10 active | shares compounds with SUMO Mot1 rescue;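 active = Signal drops as the depositor expects, and the fitted half-maximal dose is no more than ten times the top valid tested dose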;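 note: more negative values mean stronger growth rescue toward the control strain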
# AHR act cf = confirmation of human aryl hydrocarbon receptor activators | shares compounds with AHR activator | 87% of 2,300 active | human cells, AHR-responsive luciferase reporter, luminescence | activation, % at 9 µM; in the data active = activation above about 49%;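 note: HepG2 hepatoma cells carrying a DRE-driven firefly luciferase reporter; 0% = vehicle wells and 100% = reference agonist wells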
# PXR act counter = activates human PXR in AHR activator counter-screen; 88% of 2,300 active; activation, % at 11.6 µM; AID 434939; cell-based PXR reporter, luciferase luminescence; shares compounds with AHR activator; in the data active = activation above about 11%;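 note: human hepatoma DPX-2 cells expressing full-length human PXR; 0% = DMSO and 100% = reference agonist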
# Yeast cmpd fluor = compound fluorescence in yeast efflux pump counter-screen; shares compounds with Efflux pump inh; S. cerevisiae AD/pABC3, flow cytometry; fluorescence ratio to DMSO, % at 10 µM; 4% of 1,700 active;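 active = fluorescence ratio to DMSO above its plate's cutoff, the plate mean ratio plus 5 SD, cut at about 210% in these data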;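 note: unstained yeast with no Nile Red so the signal is compound autofluorescence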
# CaMdr1 efflux inh = inhibitors of Candida albicans Mdr1 efflux pump. S. cerevisiae AD/CaMDR1, Nile Red efflux, flow cytometry. shares compounds with Efflux pump inh. inhibition, % at 10 µM. 1% of 1,700 active; in the data active = inhibition above about 26%;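 note: 0% = DMSO vehicle and 100% = reference inhibitor; higher means more Nile Red retained so more efflux inhibition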
# Cdr2 pump inh = Candida Cdr2 efflux pump inhibition | 4% of 1,700 active | AID 588520 | Nile Red retention ratio vs DMSO, % at 10 µM | shares compounds with Efflux pump inh | S. cerevisiae AD/CaCDR2, Nile Red retention, flow cytometry; in the data active = Nile Red retention ratio vs DMSO above about 190%;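 note: higher ratio means more blocking of Cdr2 efflux of the dye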
# CaCdr1 efflux inh = blocks the Candida albicans Cdr1 efflux pump in yeast; AID 588522; S. cerevisiae AD/CaCDR1, Nile Red efflux, flow cytometry; 1% of 1,700 active; shares compounds with Efflux pump inh; inhibition, % at 10 µM;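 active = inhibition above the screen-wide mean plus twice its standard deviation, cut at about 32% in these data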
# * marks the source's active call; other numbers are inactive results; . = no result given; + = active, no number. The list is not random: actives were taken first. Their share in the collection is about 7.2%.
SMILES,Efflux pump inh,SUMO Mot1 rescue,AHR activator,ALR H2O2 inh,A1 inh,VLA-4 inh,VLA-4 mod pick,Yeast Mot1 SUMO,others
O=C(Nc1ccsc1C(=O)O)c1cccc(C(F)(F)F)c1,0.3,968.1*,9.0,7.0,-4.1,40.2,-16.7,0.3,
CCCCCC(=O)NNC1=NCC(Cc2cccc(Cl)c2)S1 (stereo not given),0.3,733.7*,3.8,15.2,0.0,0.0,.,0.6,
Cc1cc(C)n(C(=O)CNC(=O)c2ccc3c(c2)OCCO3)n1,-0.2,601.1*,0.8,-9.3,-0.3,12.2,.,0.0,
COc1ccc(-c2sc3cc(OC)ccc3c2-c2ccc(OCCN3CCOCC3)cc2)cc1,0.2,.,.,.,.,.,0.0,.,Yeast cmpd fluor=91.8;CaMdr1 efflux inh=-0.3;Cdr2 pump inh=95.6;CaCdr1 efflux inh=0.1
Cc1ccc(CS(=O)(=O)Cc2ccc(C(=O)NCCc3ccccc3)o2)cc1,0.3,-13.8,10.6,-17.9,-0.1,25.6,.,.,
COc1cc(NC(=O)C2CCCN2S(=O)(=O)c2ccc3c(c2)CC(C)N3C(C)=O)cc(OC)c1 (stereo not given),0.0,16.0,6.5,-8.7,0.0,14.0,.,.,
COc1ccccc1-c1sc2cc3c(cc2c1-c1ccc(OCCN2CCOCC2)cc1)OCO3,0.6,.,.,.,.,.,0.0,.,Yeast cmpd fluor=106.2;CaMdr1 efflux inh=0.0;Cdr2 pump inh=101.8;CaCdr1 efflux inh=0.2
Cn1c(O)c(N=NC(=O)CNC(=O)c2cccnc2)c2ccccc21,-0.1,-8.3,9.5,-0.7,0.8,6.4,.,.,
Cc1ccc(SCCC(=O)Nc2ccc(OCc3ccccc3)cc2)cc1,0.8,967.5*,0.6,-5.3,-0.8,18.0,.,-0.2,
CC(C)CNC(=S)N(CCN(C)C)Cc1cc2cc3c(cc2[nH]c1=O)OCO3,-0.1,-20.2,27.9,-1.6,1.3,10.2,.,.,
CO/N=C/c1ccc(Oc2ccc([N+](=O)[O-])cc2[N+](=O)[O-])c(OC)c1,-0.3,9.4,3.4,.,-0.4,16.2,.,.,
O=C(NNC(=O)c1ccc(-n2cncn2)c([N+](=O)[O-])c1)c1ccc(Cl)cc1,0.2,671.6*,4.7,-4.6,-0.5,0.1,.,0.1,
COc1ccc(O)c(/C=N/NC(=S)Nc2cccnc2)c1,0.0,-13.9,26.8,66.2,-2.2,-3.0,.,.,
COc1ccc(C(=O)N(CCc2ccccc2)Cc2ccccc2)c(OC)n1,0.3,657.7*,-0.1,-3.0,0.6,41.7,2.9,-0.2,
CCn1c(N2CCN(C(=O)C34CC5CC(CC(C5)C3)C4)CC2)nc2ccccc21,0.0,389.3*,-0.1,11.9,-1.1,6.2,.,0.0,
COc1ccc(NC(=O)CN(C)C(=O)c2cc(C)on2)cc1,0.1,678.2*,1.3,-2.3,-0.3,8.0,.,-0.4,
O=C(Nc1cccc(Cl)c1)OCc1cncs1,0.0,+,28.3,-2.2,-0.5,0.2,3.7,-0.1,
O=C(COC(=O)CCCSc1nc2ccccc2[nH]1)NC(=O)NC1CCCC1,-0.3,-1.3,0.5,-4.1,0.6,8.4,.,.,
CCCNC(=O)c1c(CSc2ccc(Cl)cc2)noc1C(=O)NCc1ccccc1,-0.1,8.0,2.6,-5.7,1.8,-0.2,.,.,
COc1ccc(-c2cc(C)no2)cc1S(=O)(=O)N1CCN(c2ccccc2F)CC1,0.0,-7.4,2.1,-3.0,0.0,1.3,.,.,
COc1cc(OC)cc(-c2sc3ccc(OC)cc3c2-c2ccc(OCCN3CCCCC3)cc2)c1,+,.,.,.,.,.,0.0,.,Yeast cmpd fluor=99.8;CaMdr1 efflux inh=69.8*;CaCdr1 efflux inh=103.5*
O=c1c2ccccc2nc2n1CCc1c-2[nH]c2ccccc12,0.0,92.0,98.9*,-12.8,-4.3,51.4*,3.8,.,AHR act cf=222.8*;PXR act counter=19.6*
CCOC(=O)c1c(C)[nH]c(C(=O)COC(=O)c2ccncc2)c1C,0.0,+,20.9,-12.1,-0.1,4.1,-5.0,-0.3,
CCC(C(=O)OC)n1cnc2c(nnn2-c2cccc(OC)c2)c1=O (stereo not given),0.1,-23.1,0.7,-22.5,-0.1,40.5,-13.4,.,
Cc1cc(=O)n(C(C)(C)C)c(=O)n1Cc1ccccc1,0.1,164.9,-1.2,1.3,-1.1,7.6,.,.,
SMILES,Efflux pump inh,SUMO Mot1 rescue,AHR activator,ALR H2O2 inh,A1 inh,VLA-4 inh,VLA-4 mod pick,Yeast Mot1 SUMO,others
COc1ccc(-c2sc3cc4c(cc3c2-c2ccc(OCCN3CCCCC3)cc2)OCO4)cc1,0.6,.,.,.,.,.,0.0,.,Yeast cmpd fluor=101.4;CaMdr1 efflux inh=-0.2;Cdr2 pump inh=97.7;CaCdr1 efflux inh=0.2
O=S(=O)(NCC1CCCO1)c1cc(Cl)ccc1Cl (stereo not given),-0.1,-4.9,0.3,-1.0,0.1,15.7,.,.,
COc1ccc(N(CC(=O)Nc2ccccc2C(=O)NCc2ccco2)S(C)(=O)=O)cc1,0.0,8.6,-0.6,-3.9,0.4,-1.7,.,.,
CCC(Cc1ccccc1)NC(=O)c1ccc2nc(N3CCOCC3)sc2c1 (stereo not given),2.1*,21.2,58.9*,.,0.3,10.5,3.3,.,Yeast cmpd fluor=107.8;CaMdr1 efflux inh=0.0;Cdr2 pump inh=103.9;CaCdr1 efflux inh=-0.2
C=CCOC(=O)C1=C[C@H](c2csc3ccccc23)C[C@H](OCc2ccc(CO)cc2)O1,.,-11.8,3.4,-10.4,0.3,.,.,.,
COc1ccc(Cn2nnc3c(=O)[nH]c(C4CCN(S(=O)(=O)c5ccc(C)cc5)CC4)nc32)cc1,0.1,-11.5,-1.4,-1.1,-0.6,-3.3,.,.,Yeast cmpd fluor=111.5;CaMdr1 efflux inh=0.1;Cdr2 pump inh=109.9;CaCdr1 efflux inh=0.2
CCCCCCOc1ccc(N2C(=O)CC(N3CCC(C(=O)OCC)CC3)C2=O)cc1 (stereo not given),0.0,552.9*,2.2,-3.6,-0.4,-9.9,-3.5,0.0,
O=C(CSCc1ccc([N+](=O)[O-])cc1)NC1CC1,-0.3,-9.8,-2.2,.,0.7,3.2,.,.,
CNC(=O)C(=O)Nc1ccc(C)cc1C,0.1,-13.9,1.6,2.6,-0.5,5.0,.,.,
Cc1cccc(/C=N\NC(=O)c2ccccc2-n2cccc2)c1,0.0,.,33.7,12.2,-0.6,1.4,.,.,
